# Most compounds without a hit are left out; they make up all but 2.7% or so of the library.
# PAFAH1B2 FP inh: PAFAH1B2 enzyme inhibitors, primary screen, biochemical, fluorescence polarization, human. Platelet-activating factor acetylhydrolase IB subunit alpha2 (Homo sapiens), P68402. recombinant PAFAH1B2, FP-rhodamine activity probe. inhibition, % at 3.39 µM. 340,000 tested, 1.2% active. AID 492953, 2010;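 active means inhibition above the mean of all tested compounds plus 3 SD, cut at about 24% in these data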;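 further: 0% = enzyme with DMSO and 100% = wells lacking PAFAH1B2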
# Target sequence (P68402 whole entry, looked up): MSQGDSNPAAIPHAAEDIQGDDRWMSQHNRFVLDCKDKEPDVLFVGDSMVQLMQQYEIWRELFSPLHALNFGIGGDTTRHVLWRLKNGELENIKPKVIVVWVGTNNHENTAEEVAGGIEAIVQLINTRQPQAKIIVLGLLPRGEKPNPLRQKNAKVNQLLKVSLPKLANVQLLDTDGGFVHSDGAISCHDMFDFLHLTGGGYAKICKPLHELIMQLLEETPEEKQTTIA
# TCR CD3 inh: inhibitors of human TCR-CD3 interaction, primary screen, biochemical, fluorescence, TAMRA-labeled TCR probe | T-cell receptor (TCR) | inhibition, % at 9.4 µM | 360,000 tested, 0.37% active; in the data active means inhibition above about 19%;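 further: recombinant mutant TCR 2C K166C tagged with TAMRA read by polarization; 0% = receptor in buffer alone and 100% = receptor with positive control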
# PAFAH2 FP inh: PAFAH2 enzyme inhibitors, primary screen, biochemical, fluorescence polarization, human; recombinant PAFAH2, FP-rhodamine activity probe; inhibition, % at 3.39 µM; 340,000 tested, 0.99% active; AID 492956, 2010;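 active means inhibition above the mean over all tested compounds plus 3 SD, cut at about 30% in these data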;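 further: inhibitors block probe labeling of enzyme so polarization drops; 0% = enzyme with DMSO and 100% = wells lacking PAFAH2 protein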
# pPAFAH inh: pPAFAH enzyme inhibitors, primary screen, biochemical, fluorescence polarization, human | recombinant pPAFAH, FP-rhodamine probe fluorescence polarization | AID 463082, 2010 | 330,000 tested, 1.5% active | Platelet-activating factor acetylhydrolase (Homo sapiens), Q13093 | inhibition, % at 3.39 µM;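 active means inhibition above the mean inhibition across the screen plus 3 SD, cut at about 25% in these data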;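 further: inhibitors block binding of the rhodamine activity-based probe so polarization drops; 0% = enzyme with DMSO and 100% = wells lacking pPAFAH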
# PAFAH1B3 inh: PAFAH1B3 enzyme inhibitors, primary screen, biochemical, fluorescence polarization, human. inhibition, % at 3.39 µM. 340,000 tested, 0.28% active. AID 492972, 2010. recombinant PAFAH1B3, FP-rhodamine probe;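 active means inhibition above the screen-wide average of all tested compounds plus 3 SD, cut at about 25% in these data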;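 further: 0% = enzyme with DMSO only and 100% = wells lacking PAFAH1B3 protein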
# Target sequence (Q15102 whole entry, looked up): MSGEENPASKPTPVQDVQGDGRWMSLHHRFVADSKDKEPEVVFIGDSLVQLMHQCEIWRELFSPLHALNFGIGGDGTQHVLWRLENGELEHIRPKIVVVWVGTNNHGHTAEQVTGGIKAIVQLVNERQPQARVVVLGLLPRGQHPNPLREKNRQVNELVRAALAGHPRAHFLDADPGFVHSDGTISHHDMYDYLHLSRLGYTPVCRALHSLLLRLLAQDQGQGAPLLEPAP
# PAFAH2 confirm: PAFAH2 enzyme inhibitors, confirmation, biochemical, fluorescence polarization, human. shares compounds with PAFAH2 FP inh. recombinant PAFAH2, FP-rhodamine activity probe. inhibition, % at 3.39 µM. 2,300 tested, 65% active;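 active means mean inhibition over three repeats above a set limit taken from the earlier primary screen, cut at about 30% in these data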;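 further: inhibitor blocks binding of rhodamine activity probe so polarization falls; 0% = enzyme with DMSO and 100% = wells lacking PAFAH2 protein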
# PAFAH1B3 conf FP: PAFAH1B3 enzyme inhibitors, confirmation, biochemical, fluorescence polarization, human; recombinant PAFAH1B3, FP-Rh activity-based probe; inhibition, % at 3.39 µM; 390 tested, 30% active; shares compounds with PAFAH1B3 inh;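 active means average inhibition over triplicate runs above the hit cutoff set in the earlier primary screen, cut at about 25% in these data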;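 further: 0% = enzyme with DMSO and 100% = wells lacking PAFAH1B3 protein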
# Numbers without * were called inactive; / = no result shown.
SMILES,PAFAH1B2 FP inh,TCR CD3 inh,PAFAH2 FP inh,pPAFAH inh,PAFAH1B3 inh,PAFAH2 confirm,others
CCOC(=O)C1C(OC(=O)c2ccccc2)CC2CCC1N2C (stereo not drawn),2,-3,1,/,-2,/,
Cc1ccc(S(=O)(=O)Nc2cc(C(=O)N3CCC4(CC3)OCCO4)ccc2N2CCCCC2)cc1,7,-2,60*,21,3,49*,
CCCCn1c(NS(=O)(=O)c2ccc(C)cc2)c(C(=O)OCC)c2nc3ccccc3nc21,6,6,7,11,40*,/,PAFAH1B3 conf FP=7
CCOC(=O)CC1c2ccccc2-n2nncc2CN1CC1CCCCC1 (stereo not drawn),/,-2,/,/,/,/,
C[C@@H]1CN([C@@H](C)CO)C(=O)CCCn2cc(nn2)CO[C@H]1CN(C)C(=O)Oc1cccc2ccccc12,/,-1,/,/,/,/,
O=C1COc2ccc(C(=O)COC(=O)Cc3ccccc3)cc2N1,5,-8,3,5,4,/,
CC(=O)C1CCC2C3C(N4CC4)CC4=CC(=O)CCC4(C)C3CCC12C (stereo not drawn),3,2,-1,/,12,/,
CC(C)[C@H]1C(=O)N2CCC[C@H]2[C@]2(O)O[C@](NC(=O)[C@@H]3C=C4c5cccc6[nH]cc(c56)C[C@H]4N(C)C3)(C(C)C)C(=O)N12,6,/,-1,21,31*,/,PAFAH1B3 conf FP=9
CN1C(=O)C(=Cc2ccc(SC3CCCCC3)o2)C(=O)N(C)C1=O,20,2,30*,12,-2,33*,
O=C1NC(=S)N(c2ccccc2)C(=O)/C1=C/c1ccco1,2,-53,30*,24,6,59*,
Cc1c(C(c2ccc(Cl)cc2Cl)c2c(O)c3ccccc3oc2=O)c(=O)n(-c2ccccc2)n1C (stereo not drawn),3,6,39*,2,3,33*,
CCN1C[C@]2(CO)CC[C@H](OC)[C@@]34C5C[C@H]6[C@H](OC)C5[C@](O)(C[C@H]6OC)[C@@H](C(OC)C23)[C@@H]14 (stereo partly drawn),7,3,0,1,7,/,
O=C1NC(=O)N(CCC2=CCCCC2)C(=O)/C1=C\c1cccs1,9,-19,55*,4,6,46*,
Nc1c(C(=O)OC2CCCCC2)c2nc3ccccc3nc2n1CC1CCCO1 (stereo not drawn),5,-4,-5,8,9,/,
Cn1cccc1/C=C1\C(=O)NC(=O)N(Cc2ccccc2Cl)C1=O,2,-1,30*,/,3,11,
CCCNC(=O)c1c(N)n(CC2CCCO2)c2nc3ccccc3nc12 (stereo not drawn),8,9,-1,14,27*,/,PAFAH1B3 conf FP=12
Cc1c(C(c2ccc(Br)cc2)c2c(O)c3ccccc3oc2=O)c(=O)n(-c2ccccc2)n1C (stereo not drawn),1,0,3,1,3,/,
Cn1cccc1/C=C1\C(=O)NC(=O)N(CCC2=CCCCC2)C1=O,4,2,26,/,1,/,
C[C@@H]1CN([C@@H](C)CO)C(=O)CCCn2cc(nn2)CO[C@H]1CN(C)C(=O)Oc1ccc2ccccc2c1,/,-6,/,/,/,/,
Oc1ccccc1-[n+]1c(-c2ccccc2)cc(-c2ccccc2)c(O)c1-c1ccccc1,4,-8,6,4,12,/,
Cc1cc(/C=C2/C(=O)NC(=O)N(Cc3ccco3)C2=O)c(C)n1-c1ccccc1,10,0,33*,12,12,23,
CSc1ccc(C(c2c(O)c3ccccc3oc2=O)c2c(C)n(C)n(-c3ccccc3)c2=O)cc1 (stereo not drawn),3,3,40*,6,11,27,
Cc1ccc(/C=C2\C(=O)NC(=O)N(CC3CCCO3)C2=O)s1 (stereo not drawn),5,-11,33*,0,2,8,
CN1CC2=CC(O)CC3Oc4c(O)ccc(c4[C@]23C)C1 (stereo partly drawn),5,-2,-2,-2,-1,/,
O=C(CCc1ccccc1)N1Cc2cc(-c3cccc(F)c3)ccc2-n2nncc2C1,/,-2,/,/,/,/,
SMILES,PAFAH1B2 FP inh,TCR CD3 inh,PAFAH2 FP inh,pPAFAH inh,PAFAH1B3 inh,PAFAH2 confirm,others
Cn1cc(C(=O)OCC(=O)NC2CCCC2)c2ccccc21,-2,-3,59*,5,0,37*,
CC(=O)Nc1cc(C(=O)N2CCC3(CC2)OCCO3)ccc1S(=O)(=O)c1ccc(C)cc1,-3,-2,8,4,9,/,
COc1ccc(/C=C2/C(=O)N(Cc3ccco3)C(=O)N(C(C)C)C2=O)cc1,1,-13,30*,11,1,-1,
CC(=O)Nc1ccc(C(c2c(O)c3ccccc3oc2=O)c2c(C)n(C)n(-c3ccccc3)c2=O)cc1 (stereo not drawn),0,2,-3,1,-1,/,
CCN(CC)c1ccc(/C=C2/C(=O)NC(=O)N(Cc3ccco3)C2=O)cc1,0,-72,7,10,-11,/,
COc1ccc(-c2nc3ccccc3c(=O)o2)cc1,3,-1,78*,-4,-3,71*,
O=C(CNS(=O)(=O)c1ccc(Br)s1)N1CCC2(CC1)OCCO2,11,8,36*,7,8,18,
O=C(c1cc2c(s1)-c1ccccc1OC2)N1CCC2(CC1)OCCO2,4,-3,31*,19,2,18,
O=C(c1ccc(CNS(=O)(=O)c2ccc(Br)cc2)cc1)N1CCC2(CC1)OCCO2,2,-6,1,10,6,/,
O=C(CN1CC(c2ccccc2)CC1=O)Nc1ccccc1 (stereo not drawn),-2,-2,44*,0,1,25,
CN1C[C@H](CO)C=C2c3cccc4[nH]cc(c34)C[C@H]21,3,4,5,7,9,/,
COc1ccc(C(=O)CC(c2ccc3c(c2)OCO3)c2c(O)c3ccccc3oc2=O)cc1OC (stereo not drawn),/,-6,/,/,/,/,
CN(C(=O)Oc1ccc(C(C)(C)C)cc1)c1ccccc1,16,1,-4,3,7,/,
Cc1cccc(NC(=O)COC(=O)c2cc(C)n(C3CC3)c2C)c1,8,-4,40*,5,2,2,
Cc1cc(C)cc(N2C(=O)NC(=O)/C(=C\c3cccn3-c3ccccc3)C2=O)c1,18,2,46*,5,-5,34*,
CN(C)c1ccc(/C=C2/C(=O)NC(=O)N(Cc3ccco3)C2=O)cc1,0,-1,9,9,10,/,
COc1ccc(-n2c(-c3ccc(C)cc3)nc3ccccc3c2=O)cc1,5,1,1,4,3,/,

# Source: PubChem BioAssay (The Scripps Research Institute Molecular Screening Center)
